Inconclusive results are not listed. Entries that show only a call come without a potency. A number with no mark means an inactive call. The source made the active and inactive calls. Calls follow the shape of the dose curve; as a rule, active = well fitted cell-killing curve with a large enough effect in the repeat runs; inconclusive = weak or mixed curves, or effect the other way; inactive = flat fitted curve, though single readings scatter.
What was measured:
[1] = cAMP Responsive Elements (CRE) small molecule antagonists, cell-based qHTS assay: qHTS cell viability counter screen (AID 2060913); also: nearly all actives have a fitted effect of over 40% in size
How it was run: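 CRE-bla HEK293T cells (2,000/well, 18 h) given compound plus NKH477 0.25 uM final for 3 h at 37C; viability counter-screen by CellTiter-Glo luminescence in same wells after 30 min.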

[2] = cAMP Responsive Elements (CRE) small molecule agonists, cell-based qHTS assay: qHTS cell viability counter screen (AID 2060914);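 also: viability read after 3 h of compound exposure; nearly all actives have a fitted effect of over 50% in size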
How it was run: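 Cells are seeded and incubated 18 h, treated with compounds in DMSO for 3 h, read for the bla reporter, then given CellTiter-Glo; luminescence is measured after 30 min at room temperature.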

Structure (SMILES) | Potency [1] | Potency [2] | viability change, negative = cytotoxic [1] | activity change, negative = cytotoxicity [2]
CCCCCC(=O)OCC | inactive | inactive |  | 
O=c1[nH]cnc2nc[nH]c12 | inactive | inactive |  | 
CCOC(=O)CC(C(C)=O)C(C)=O | inactive | inactive |  | 
COc1ccc(Br)c(C)c1 | inactive | inactive |  | 
Cc1cc(O)ccc1O | inactive | inactive |  | 
CCCCC(CC)COCCC#N (stereo not drawn) | inactive | inactive |  | 
Oc1cc(O)c2c(c1)O[C@H](c1ccc(O)c(O)c1)[C@H](O)C2 | inactive | inactive |  | 
CC(C)=CCC/C(C)=C/C(=O)O | inactive | inactive |  | 
CC(C)CC=O | inactive | inactive |  | 
COC(=O)[C@@H]1[C@H]2C[C@H]3c4[nH]c5ccccc5c4CCN3C[C@@H]2CC[C@@H]1O | inactive | inactive |  | 
CCOC(=O)[C@H](CCc1ccccc1)N[C@@H](C)C(=O)N1Cc2ccccc2C[C@H]1C(=O)O | inactive | inactive |  | 
CCCOC(=O)c1ccccc1 | inactive | inactive |  | 
Cc1c(C)c([N+](=O)[O-])c(C(C)(C)C)c([N+](=O)[O-])c1C | inactive | inactive |  | 
COc1cccc(OC)c1O | inactive | inactive |  | 
CCOc1ccc(NC(N)=O)cc1 | inactive | inactive |  | 
O=C1CN(/N=C/c2ccc([N+](=O)[O-])o2)C(=O)N1 | inactive | inactive |  | 
O=C(c1ccccc1)c1ccc(Cl)cc1 | inactive | inactive |  | 
CCCCN | inactive | inactive |  | 
CCCCCCCCCOC(=O)CCCCC(=O)OCCCCCCC | inactive | inactive |  | 
Cc1c(C)c2c(c(C)c1OC(=O)c1cccnc1)CC[C@@](C)(CCC[C@H](C)CCC[C@H](C)CCCC(C)C)O2 | inactive | inactive |  | 
O=C(/C=C/c1ccc([N+](=O)[O-])cc1)c1ccccc1 | inactive | inactive |  | 
O=C(Nc1ccc2c(c1)Cc1ccccc1-2)C(F)(F)F | inactive | inactive |  | 
O=C1OC(CN2CCOCC2)CN1/N=C/c1ccc([N+](=O)[O-])o1 (stereo not drawn) | inactive | inactive |  | 

Structure (SMILES) | Potency [1] | Potency [2] | viability change, negative = cytotoxic [1] | activity change, negative = cytotoxicity [2]
COc1cc2c(cc1OC)CN(C(=O)[C@H](C)N[C@@H](CCc1ccccc1)C(=O)O)[C@H](C(=O)O)C2 | inactive | inactive |  | 
CC1CCCO1 (stereo not drawn) | inactive | inactive |  | 
Cc1ccc(C=O)s1 | inactive | inactive |  | 
C[C@]12CCC(=O)C=C1CC[C@H]1[C@@H]3CC[C@](O)(C(=O)CO)[C@@]3(C)C[C@H](O)[C@@]12F | inactive | inactive |  | 
O=C(O)Cn1c(=O)n(Cc2ccc(Br)cc2F)c(=O)c2ccc(Cl)cc21 | inactive | inactive |  | 
CC(C)NC(=O)c1ccc(C=O)cc1 | inactive | inactive |  | 
CCCCCCCCN1CCCC1=O | inactive | inactive |  | 
Nc1ccc(S(=O)(=O)Nc2nccs2)cc1 | inactive | inactive |  | 
Nc1ccc(C(=O)O)cc1 | inactive | inactive |  | 
CC(=O)OC/C=C(/C)CCC=C(C)C | inactive | inactive |  | 
CC(C)[C@H]1CC[C@H](C)C[C@@H]1O | inactive | inactive |  | 
O=C1OC(=O)C2CC=CCC12 (stereo not drawn) | inactive | inactive |  | 
COCC(O)CO (stereo not drawn) | inactive | inactive |  | 
CC1CCC(C(C)C)C(O)C1 (stereo not drawn) | inactive | inactive |  | 
CC1=C(/C=C/C(C)=C/C=C/C(C)=C/CO)C(C)(C)CCC1 | inactive | inactive |  | 
c1ccc2n[nH]nc2c1 | inactive | inactive |  | 
CCCCCc1ccc(O)cc1 | inactive | inactive |  | 
COC(=O)c1cc(Cl)ccc1[N+](=O)[O-] | inactive | inactive |  | 
CCCCCCCC(=O)OCC(O)CO (stereo not drawn) | inactive | inactive |  | 
CCc1c(Br)c(Br)c(Br)c(Br)c1Br | inactive | inactive |  | 
NS(=O)(=O)c1ccccc1Cl | inactive | inactive |  | 
O=c1n(CC2CO2)c(=O)n(CC2CO2)c(=O)n1CC1CO1 (stereo not drawn) | inactive | inactive |  | 
O=C(O[C@@H](C(=O)O)[C@@H](OC(=O)c1ccccc1)C(=O)O)c1ccccc1 | inactive | inactive |  | 

Structure (SMILES) | Potency [1] | Potency [2] | viability change, negative = cytotoxic [1] | activity change, negative = cytotoxicity [2]
CC1=NN(c2cc(S(=O)(=O)O)ccc2Cl)C(=O)C1N=Nc1ccccc1 (stereo not drawn) | inactive | inactive |  | 
CCOC(=O)c1ccccc1OC | inactive | inactive |  | 
CC(=O)N/N=C/c1ccc([N+](=O)[O-])o1 | inactive | inactive |  | 
CC(C)c1ccccc1C(C)C | inactive | inactive |  | 
CNC(=O)Nc1ccc(Cl)c(Cl)c1 | inactive | inactive |  | 
CCCCCCCCCCCCI | inactive | inactive |  | 
O=C(Cl)c1ccccc1[N+](=O)[O-] | inactive | inactive |  | 
CC1(C)NC(=O)NC1=O | inactive | inactive |  | 
O=c1cc(-c2ccccc2)oc2ccccc12 | inactive | inactive |  | 
c1ccc(CN(CC2=NCCN2)c2ccccc2)cc1 | inactive | inactive |  | 
O=C(O)CN1C(=O)c2cccc3cccc(c23)C1=O | inactive | inactive |  | 
CCCCCOC(=O)CCC | inactive | inactive |  | 
CN(C)/N=N/c1nc[nH]c1C(N)=O | inactive | inactive |  | 
CCCOC(=O)c1ccc(N)cc1 | inactive | inactive |  | 
CC(=O)N[C@@H](CC(C)C)C(=O)O | inactive | inactive |  | 
CCCCC(=O)O[C@]1(C(=O)CO)[C@@H](C)C[C@H]2[C@@H]3CCC4=CC(=O)C=C[C@]4(C)[C@@]3(F)[C@@H](O)C[C@@]21C | inactive | inactive |  | 
NC(Cc1ccc(Cl)cc1)C(=O)O (stereo not drawn) |  |  | 9.93% [at 0.349 µM] | -0.576% [at 0.349 µM]
Cc1nc(Nc2ncc(C(=O)Nc3c(C)cccc3Cl)s2)cc(N2CCN(CCO)CC2)n1 | inactive | inactive |  | 
O=C(c1ccc2c(c1)C(=O)OC2=O)c1ccc2c(c1)C(=O)OC2=O | inactive | inactive |  | 
Cc1ncc([N+](=O)[O-])n1CCO | inactive | inactive |  | 
O=C(Cn1ccnc1[N+](=O)[O-])NCCO | inactive | inactive |  | 
COCCCN1CCC(NC(=O)c2cc(Cl)c(N)c3c2OCC3)CC1 | inactive | inactive |  | 
Brc1c2ccccc2c(Br)c2ccccc12 |  |  | -0.61% [at 8.39 µM] | -1.97% [at 8.39 µM]

Structure (SMILES) | Potency [1] | Potency [2] | viability change, negative = cytotoxic [1] | activity change, negative = cytotoxicity [2]
CCCCCCOC(C)=O | inactive | inactive |  | 
C[C@]12C=CC(=O)C=C1CC[C@@H]1[C@@H]2C(=O)C[C@@]2(C)[C@H]1CC[C@]2(O)C(=O)CO | inactive | inactive |  | 
C=CC(=O)OCCN(CC)CC | inactive | inactive |  | 
Cc1ccc(C)c(O)c1 | inactive | inactive |  | 
Oc1ccc2c(c1)OC[C@@H](N1CCC(O)(c3ccc(F)cc3)CC1)[C@H]2O | inactive | inactive |  | 
O=C[C@@H](O)[C@H](O)[C@H](O)CO | inactive | inactive |  | 
CCN(CC)C(=S)SSC(=S)N(CC)CC | inactive | inactive |  | 
NC(=O)N[C@@H](CCC(=O)O)C(=O)O | inactive | inactive |  | 
Oc1cccc(Nc2ccccc2)c1 | inactive | inactive |  | 
Cc1ccc(-n2[nH]c(C)c(N=Nc3cccc(-c4cccc(C(=O)O)c4)c3O)c2=O)cc1C | inactive | inactive |  | 
CC(=O)c1ccc2c(c1)N(CCCN1CCC(CCO)CC1)c1ccccc1S2 | inactive | inactive |  | 
CCCCCCCC(=O)[O-].CCCCCCCC(=O)[O-].[Zn+2] | inactive | inactive |  | 
CCc1cccc2c(CCO)c[nH]c12 | inactive | inactive |  | 
CCCCCCCC/C=C\CCCCCCCC(=O)OCC | inactive | inactive |  | 
CC(=O)[C@]1(O)Cc2c(O)c3c(c(O)c2[C@@H](O[C@H]2C[C@H](N)[C@H](O)[C@H](C)O2)C1)C(=O)c1ccccc1C3=O | inactive | inactive |  | 
CC(C(=O)O)c1ccc2c(c1)[nH]c1ccc(Cl)cc12 (stereo not drawn) | inactive | inactive |  | 
COc1ccc(C(=O)Nc2ccccc2)cc1[N+](=O)[O-] | inactive | inactive |  | 
CC1(C)O[C@@H]2C[C@H]3[C@@H]4C[C@H](F)C5=CC(=O)C=C[C@]5(C)[C@@]4(F)[C@@H](O)C[C@]3(C)[C@]2(C(=O)CO)O1 | inactive | inactive |  | 
CCCCCCCCCCCCOC(C)=O | inactive | inactive |  | 
Nc1ccc2cc3ccccc3cc2c1 | inactive | inactive |  | 
ICCc1ccccc1 | inactive | inactive |  | 
Cc1cc(Cl)c(C)cc1Cl | inactive | inactive |  | 
CO[Si](C)(OC)OC | inactive | inactive |  | 

Structure (SMILES) | Potency [1] | Potency [2] | viability change, negative = cytotoxic [1] | activity change, negative = cytotoxicity [2]
NS(=O)(=O)c1cc2c(cc1Cl)NC(C(Cl)Cl)NS2(=O)=O (stereo not drawn) | inactive | inactive |  | 
CCCCCCCCC(=O)O | inactive | inactive |  | 
CCc1cc(C2=C(C(=O)O)N(c3ccccc3C(F)(F)F)S(=O)(=O)c3ccccc32)cc2c1OCO2 | inactive | inactive |  | 
Nc1nc(Cl)cc(Cl)n1 | inactive | inactive |  | 
NC(=O)c1c(Cl)cccc1Cl | inactive | inactive |  | 
CCCCC(CC)(CO)CO | inactive | inactive |  | 
O=C1NC(=O)c2cc([N+](=O)[O-])ccc21 | inactive | inactive |  | 
Clc1ccnc(Cl)n1 | inactive | inactive |  | 
CCN(CC)CCCN(c1ccccc1)C1Cc2ccccc2C1 | inactive | inactive |  | 
Nc1ccc(Nc2ccccc2)cc1 | inactive | inactive |  | 
Oc1ccccc1O | inactive | inactive |  | 
CC1=CC[C@@H]2C[C@H]1C2(C)C |  |  | -0.978% [at 18.9 µM] | -0.0766% [at 18.9 µM]
O=[N+]([O-])c1ccc(CCO)cc1 | inactive | inactive |  | 
C/C(C=O)=C\c1ccccc1 | inactive | inactive |  | 
Cc1cc(C)c(/C=C2\C(=O)Nc3ccccc32)[nH]1 | inactive | inactive |  | 
CNC(=O)c1c(I)c(NC(=O)CCCCC(=O)Nc2c(I)c(C(=O)O)c(I)c(C(=O)NC)c2I)c(I)c(C(=O)O)c1I | inactive | inactive |  | 
ClC(Cl)(Br)Br | inactive | inactive |  | 
CCCCCCCCCC#N | inactive | inactive |  | 
CCC(C)(CCCC(C)C)OC(C)=O (stereo not drawn) | inactive | inactive |  | 
O=C(O)c1ccc(C(=O)O)cc1 | inactive | inactive |  | 
O=C1[C@@H]2[C@H]3CC[C@H](C3)[C@@H]2C(=O)N1CCCCN1CCN(c2ncccn2)CC1 | inactive | inactive |  | 
CCCC(=O)OCc1ccccc1 | inactive | inactive |  | 

Reference: PubChem BioAssay (Tox21)
